A short description of experiment [1]: small molecules captured by biotinylated probe aFSTL3 – biochemical, small-molecule microarray, fluorescence 635/667, stem cell growth factor project, primary screen (AID 1064).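 Further: measures binding of the biotinylated anti-FSTL3 antibody to printed compounds.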 To be noted: higher = more signal.
Experiment [2] can be described thus: binders from COS7 lysate, DM2A8 probe, primary screen, torsin A project, cell lysate, small-molecule microarray, fluorescence 635/667 (AID 1065). As to conditions: higher = more signal, COS7 lysate expressing mutant human TOR1A.
Experiment [3] in a line: small molecules captured by biotinylated probe aFGF2 – biochemical, small-molecule microarray, fluorescence 635/667, stem cell growth factor project, primary screen (AID 1067).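 Further: measures binding of biotinylated aFGF2 protein to printed compounds on slides; z-score merges feature fluorescence and signal-to-noise across triplicate slides.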 To be noted: higher = more signal.
Experiment [4] in a line: small molecules captured by biotinylated probe aFGF10 – biochemical, small-molecule microarray, fluorescence 635/667, stem cell growth factor project, primary screen (AID 1071).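 Further: score merges 667 nm spot intensity and signal to noise from triplicate slides.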 As to conditions: higher = more signal.
Experiment [5] has as its target Neurogenic locus notch homolog protein 2 (Homo sapiens) (UniProt Q04721). The experiment is described as follows: small molecules binding Notch2 protein – biochemical, small-molecule microarray, 635 nm fluorescence, stem cell growth factors, primary screen (AID 1073). To be noted: higher = more signal.
Experiment [6] deals with Pro-neuregulin-1, membrane-bound isoform (Homo sapiens) (UniProt Q02297). The experiment is described as follows: small molecules binding neuregulin-1 protein – biochemical, small-molecule microarray, fluorescence 635/667, psychiatric disease protein project, primary screen (AID 1075).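 Further: score combines 667 nm spot fluorescence with signal to noise.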 To be noted: NRG1 binding, 635 nm fluorescence, higher = more signal.
The test system of experiment [7] is Neuregulin-1 EGF-like domain. In words: small molecules binding NRG1 EGF domain – biochemical, small-molecule microarray, 635 nm fluorescence, primary screen (AID 1081).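 Further: binding of the protein to compounds printed on small-molecule microarray slides.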 As to conditions: higher = more signal.
Experiment [8] in a line: FRG1 expression reporter modulators in myotubes – cell-based, C2C12 myotubes, firefly/Renilla luciferase, luminescence, FRG1 inhibition for FSHD, primary screen (AID 1084). To be noted: FRG1 promoter luciferase, higher = more signal, called active from +8 up or from −8 down.
A short description of experiment [9]: small molecules captured by biotinylated probe aFST – biochemical, small-molecule microarray, fluorescence 635/667, stem cell growth factor project, primary screen (AID 1086).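 Further: score merges 667 nm fluorescence with signal-to-noise of each printed compound spot.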 To be noted: higher = more signal.
The nature of experiment [10]: binders of probe aHhip on microarray, primary screen, stem cell growth factor project, biochemical, small-molecule microarray, fluorescence 635/667 (AID 1087).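 Further: score merges spot fluorescence at 667nm with spot signal to noise ratio.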 To be noted: higher = more signal.
The subject of experiment [11] is PRMT1 (protein arginine N-methyltransferase 1). In words: small molecules binding arginine methyltransferase PRMT1 – biochemical, small-molecule microarray, 635 nm fluorescence, primary screen (AID 1088).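 Further: binding of Prmt1 protein to compounds spotted on small-molecule microarray slides.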 To be noted: higher = more signal.
The nature of experiment [12]: growth effects on S. cerevisiae YJM789 – YJM789 clinical isolate, OD600, 24 h, basal, primary screen (AID 1089).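 Further: growth of clinical yeast isolate S. cerevisiae YJM 789 seeded 1000 cells per well; test concentration not given here.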 To be noted: higher = more signal, called active from +8 up or from −8 down.
The nature of experiment [13]: S. pombe growth modifiers, basal conditions – strain 972, OD600, 24 h, no modulator, primary screen (AID 1090).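 Further: basal condition with compound alone and no growth modifier present; test concentration not given here.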 To be noted: S. pombe 972 growth, higher = more signal, called active from +8 up or from −8 down.
A short description of experiment [14]: budding yeast growth modifiers under rapamycin – strain BY4716, OD600, 96 h, primary screen (AID 1091). Further: test concentration not given here. As to conditions: S. cerevisiae BY4716 + rapamycin, higher = more signal, called active from +8 up or from −8 down.
Experiment [15] has as its target Torsin-1A-interacting protein 2 (Homo sapiens) (UniProt Q8NFQ8). The experiment is described as follows: small molecules binding lysate-expressed LULL1 – cell lysate, human LULL1 lysate, 635/667 nm fluorescence, primary screen (AID 1092).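 Further: probe is lysate of COS7 cells overexpressing human LULL1; score merges per-feature 667 nm fluorescence with signal-to-noise.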 To be noted: small-molecule microarray, hLULL1 lysate binding, 635 nm fluorescence; higher = more signal.
A short description of experiment [16]: optical density change of DRC41 E. coli – strain DRC41, OD650, 24 h, E. coli filamentation project, primary screen (AID 1093).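 Further: MC1000 strain lacking acrAB efflux and sulA so SOS filamentation is blocked; test concentration not given here.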 To be noted: E. coli DRC41 growth, higher = more signal, called active from +8 up or from −8 down.
Experiment [17] is described as follows: probe aLefty2 binding to arrayed compounds – biochemical, biotinylated probe, 635/667 nm fluorescence, primary screen (AID 1094).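 Further: score merges spot fluorescence near 667 nm with spot signal-to-noise ratio.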 As to conditions: small-molecule microarray, higher = more signal.
The test system of experiment [18] is Noggin (protein binding on small-molecule microarray). In words: small molecules binding Noggin protein – biochemical, 635/667 nm fluorescence, primary screen (AID 1095).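 Further: score merges 667 nm feature fluorescence with signal to noise over triplicate slides.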 To be noted: 635 nm fluorescence, higher = more signal.
The target of experiment [19] is Neurogenic locus notch homolog protein 3 (Homo sapiens) (UniProt Q9UM47). In words: small molecules binding NOTCH3 protein – biochemical, 635/667 nm fluorescence, primary screen (AID 1096). As to conditions: small-molecule microarray, 635 nm fluorescence, higher = more signal.
Chain of Neurogenic locus notch homolog protein 3 (Homo sapiens) (Q9UM47 whole entry, looked up): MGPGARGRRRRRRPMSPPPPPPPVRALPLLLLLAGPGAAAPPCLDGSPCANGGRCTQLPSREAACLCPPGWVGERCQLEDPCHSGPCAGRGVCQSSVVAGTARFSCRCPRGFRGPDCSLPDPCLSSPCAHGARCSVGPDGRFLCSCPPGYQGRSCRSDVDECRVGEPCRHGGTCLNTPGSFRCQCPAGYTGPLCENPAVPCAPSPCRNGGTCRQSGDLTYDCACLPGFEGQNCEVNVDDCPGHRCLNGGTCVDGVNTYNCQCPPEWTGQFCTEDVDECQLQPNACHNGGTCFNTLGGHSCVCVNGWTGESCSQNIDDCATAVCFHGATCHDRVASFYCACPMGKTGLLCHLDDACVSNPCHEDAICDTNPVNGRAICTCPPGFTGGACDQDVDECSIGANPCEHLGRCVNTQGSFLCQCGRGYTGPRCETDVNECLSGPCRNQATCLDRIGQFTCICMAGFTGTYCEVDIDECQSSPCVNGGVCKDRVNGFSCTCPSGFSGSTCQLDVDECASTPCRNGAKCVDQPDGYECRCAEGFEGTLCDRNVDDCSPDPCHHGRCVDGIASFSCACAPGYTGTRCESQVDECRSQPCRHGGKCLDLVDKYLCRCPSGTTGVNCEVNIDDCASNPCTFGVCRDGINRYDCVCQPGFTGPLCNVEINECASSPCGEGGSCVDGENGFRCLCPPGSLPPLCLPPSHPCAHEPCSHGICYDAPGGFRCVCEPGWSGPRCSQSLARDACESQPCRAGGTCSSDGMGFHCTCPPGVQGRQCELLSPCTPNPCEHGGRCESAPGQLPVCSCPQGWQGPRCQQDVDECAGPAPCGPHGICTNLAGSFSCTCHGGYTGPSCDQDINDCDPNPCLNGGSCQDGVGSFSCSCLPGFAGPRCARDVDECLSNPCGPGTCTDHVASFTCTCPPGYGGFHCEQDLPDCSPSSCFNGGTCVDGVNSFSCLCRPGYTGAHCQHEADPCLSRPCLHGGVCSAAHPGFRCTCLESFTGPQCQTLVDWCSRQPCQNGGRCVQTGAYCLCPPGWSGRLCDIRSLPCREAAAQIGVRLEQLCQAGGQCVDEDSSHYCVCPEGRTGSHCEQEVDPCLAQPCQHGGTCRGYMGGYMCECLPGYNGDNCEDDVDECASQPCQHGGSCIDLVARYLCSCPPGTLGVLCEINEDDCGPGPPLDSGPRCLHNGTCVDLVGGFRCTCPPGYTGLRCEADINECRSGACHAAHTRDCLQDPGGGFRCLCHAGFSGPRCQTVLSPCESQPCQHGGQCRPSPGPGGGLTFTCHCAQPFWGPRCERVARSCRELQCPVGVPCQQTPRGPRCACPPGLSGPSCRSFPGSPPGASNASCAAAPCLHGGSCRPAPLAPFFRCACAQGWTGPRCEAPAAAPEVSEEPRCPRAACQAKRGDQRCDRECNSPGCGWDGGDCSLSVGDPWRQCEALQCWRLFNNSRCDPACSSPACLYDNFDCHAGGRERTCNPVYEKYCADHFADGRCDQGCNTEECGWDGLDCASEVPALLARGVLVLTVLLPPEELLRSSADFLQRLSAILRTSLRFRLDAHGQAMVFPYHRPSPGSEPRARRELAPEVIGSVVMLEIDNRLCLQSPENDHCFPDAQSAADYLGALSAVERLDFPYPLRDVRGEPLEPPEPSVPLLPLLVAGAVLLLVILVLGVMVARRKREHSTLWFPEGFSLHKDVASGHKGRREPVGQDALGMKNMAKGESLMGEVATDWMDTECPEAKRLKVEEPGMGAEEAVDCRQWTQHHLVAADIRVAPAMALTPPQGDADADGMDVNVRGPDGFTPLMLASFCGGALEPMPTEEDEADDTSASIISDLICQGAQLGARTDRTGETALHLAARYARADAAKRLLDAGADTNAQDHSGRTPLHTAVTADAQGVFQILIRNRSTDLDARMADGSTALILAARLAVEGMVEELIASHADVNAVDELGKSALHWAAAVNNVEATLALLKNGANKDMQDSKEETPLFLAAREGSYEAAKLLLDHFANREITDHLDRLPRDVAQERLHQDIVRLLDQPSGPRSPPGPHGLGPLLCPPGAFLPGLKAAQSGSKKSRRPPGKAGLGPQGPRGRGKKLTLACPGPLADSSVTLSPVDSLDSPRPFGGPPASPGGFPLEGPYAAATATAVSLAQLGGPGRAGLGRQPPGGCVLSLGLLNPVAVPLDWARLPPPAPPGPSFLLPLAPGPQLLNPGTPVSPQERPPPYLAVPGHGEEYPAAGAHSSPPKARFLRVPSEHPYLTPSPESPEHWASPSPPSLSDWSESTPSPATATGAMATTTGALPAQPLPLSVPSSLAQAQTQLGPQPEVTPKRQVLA
Experiment [20] can be described thus: probe aEGFR binding to arrayed compounds – biochemical, biotinylated probe, 635/667 nm fluorescence, primary screen (AID 1097).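 Further: probe is a biotinylated anti-EGFR antibody binding compounds printed on slides; score combines fluorescence near 667 nm and signal to noise of each spot.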 As to conditions: small-molecule microarray, higher = more signal.

Calls of active or inactive are those of the source.

Chain of Neurogenic locus notch homolog protein 2 (Homo sapiens) (Q04721 whole entry, looked up, canonical isoform): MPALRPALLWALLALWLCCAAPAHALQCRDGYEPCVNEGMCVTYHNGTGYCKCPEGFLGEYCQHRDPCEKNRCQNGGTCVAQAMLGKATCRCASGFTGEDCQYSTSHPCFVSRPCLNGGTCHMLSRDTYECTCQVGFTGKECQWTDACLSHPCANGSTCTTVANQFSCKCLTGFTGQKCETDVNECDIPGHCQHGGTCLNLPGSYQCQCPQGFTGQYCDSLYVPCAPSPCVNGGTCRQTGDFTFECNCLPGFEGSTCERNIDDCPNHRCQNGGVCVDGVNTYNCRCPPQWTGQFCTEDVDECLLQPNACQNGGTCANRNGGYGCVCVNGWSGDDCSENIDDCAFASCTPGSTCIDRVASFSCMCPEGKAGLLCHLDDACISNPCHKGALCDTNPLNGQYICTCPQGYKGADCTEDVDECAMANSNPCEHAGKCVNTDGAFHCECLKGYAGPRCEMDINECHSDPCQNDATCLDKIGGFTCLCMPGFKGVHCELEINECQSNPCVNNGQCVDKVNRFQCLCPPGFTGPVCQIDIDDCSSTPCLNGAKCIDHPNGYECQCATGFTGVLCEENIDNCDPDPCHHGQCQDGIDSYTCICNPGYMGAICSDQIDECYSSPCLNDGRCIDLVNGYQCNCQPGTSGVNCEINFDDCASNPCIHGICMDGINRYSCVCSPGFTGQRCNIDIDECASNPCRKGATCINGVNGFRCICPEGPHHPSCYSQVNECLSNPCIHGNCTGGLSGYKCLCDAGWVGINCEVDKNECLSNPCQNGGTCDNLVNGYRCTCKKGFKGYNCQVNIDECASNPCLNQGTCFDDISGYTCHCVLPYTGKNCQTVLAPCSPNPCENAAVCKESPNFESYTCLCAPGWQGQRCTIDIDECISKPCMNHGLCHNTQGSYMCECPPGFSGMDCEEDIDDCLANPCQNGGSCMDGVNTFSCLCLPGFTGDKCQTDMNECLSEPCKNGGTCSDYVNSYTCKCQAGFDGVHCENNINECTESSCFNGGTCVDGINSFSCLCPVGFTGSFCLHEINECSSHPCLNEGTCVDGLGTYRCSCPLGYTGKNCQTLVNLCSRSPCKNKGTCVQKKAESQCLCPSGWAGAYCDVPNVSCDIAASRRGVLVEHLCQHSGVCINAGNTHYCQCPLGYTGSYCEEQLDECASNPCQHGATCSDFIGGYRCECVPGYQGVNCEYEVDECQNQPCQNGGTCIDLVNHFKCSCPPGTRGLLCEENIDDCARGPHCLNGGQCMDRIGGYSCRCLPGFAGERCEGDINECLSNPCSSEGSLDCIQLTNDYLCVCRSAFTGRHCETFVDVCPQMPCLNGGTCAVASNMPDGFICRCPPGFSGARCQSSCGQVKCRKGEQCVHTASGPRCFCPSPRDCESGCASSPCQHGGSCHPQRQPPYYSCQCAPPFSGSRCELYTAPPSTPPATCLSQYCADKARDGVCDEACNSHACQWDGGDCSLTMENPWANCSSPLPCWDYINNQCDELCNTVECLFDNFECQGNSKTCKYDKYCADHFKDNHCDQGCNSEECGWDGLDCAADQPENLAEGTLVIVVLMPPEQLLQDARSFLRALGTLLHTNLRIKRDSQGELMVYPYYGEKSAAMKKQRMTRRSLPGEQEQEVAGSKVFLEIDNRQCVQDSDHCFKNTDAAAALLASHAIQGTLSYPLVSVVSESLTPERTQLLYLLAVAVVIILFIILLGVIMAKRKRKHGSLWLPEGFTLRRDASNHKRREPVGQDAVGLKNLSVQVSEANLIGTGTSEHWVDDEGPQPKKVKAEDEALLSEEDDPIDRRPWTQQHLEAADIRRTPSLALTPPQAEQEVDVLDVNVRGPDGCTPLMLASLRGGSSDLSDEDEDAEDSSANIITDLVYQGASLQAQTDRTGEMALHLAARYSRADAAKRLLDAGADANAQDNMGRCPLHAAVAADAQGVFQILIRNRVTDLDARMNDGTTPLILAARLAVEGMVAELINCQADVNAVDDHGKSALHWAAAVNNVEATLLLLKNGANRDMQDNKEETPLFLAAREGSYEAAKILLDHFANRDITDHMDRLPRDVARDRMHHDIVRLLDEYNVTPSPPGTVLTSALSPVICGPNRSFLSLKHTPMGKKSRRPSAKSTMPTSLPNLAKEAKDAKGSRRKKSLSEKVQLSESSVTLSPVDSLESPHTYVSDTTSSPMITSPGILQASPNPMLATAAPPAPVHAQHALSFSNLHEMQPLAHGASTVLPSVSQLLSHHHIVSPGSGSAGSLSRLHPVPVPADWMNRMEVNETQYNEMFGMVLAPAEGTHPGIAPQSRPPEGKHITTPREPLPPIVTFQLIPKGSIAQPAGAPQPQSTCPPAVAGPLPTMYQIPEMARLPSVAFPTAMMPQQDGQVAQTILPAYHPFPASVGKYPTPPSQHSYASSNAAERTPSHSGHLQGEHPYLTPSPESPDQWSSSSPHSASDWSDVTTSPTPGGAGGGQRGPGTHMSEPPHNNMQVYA

Regarding `CC(C)C(=C=CC[C@@H](O)c1ccc(OCCO)cc1)C[C@@H](O)COCc1ccccc1`, the composite z-score in [1] was -0.342; in experiment [2], 0.3; in experiment [3], -0.085; in experiment [4] it was -0.376; in [5], -0.0534; in [6] it was -0.849. The composite z-score in experiment [7] was 0.449; in experiment [9], -0.0716; in experiment [10], -0.0994; in [11] it was 1.54; in experiment [15], 1.93; in [17], -0.192. The composite z-score in experiment [18] was 1.65; in [19], 0.652; in [20], -0.135. The z-score was -1.74 (inactive) in experiment [8]; -1.06 (inactive) in experiment [12]; -1.09 (inactive) in experiment [13]; -0.418 (inactive) in experiment [14]; 1.14 (inactive) in experiment [16].
Turning to `CCOC(=O)C1=C[C@@H](C(C)(C)C)N(S(=O)(=O)c2ccc(C)cc2)[C@H]1c1ccc(F)cc1`, the composite z-score in [1] is -0.272; in [2], 0.59; in experiment [3], 0.0434; in experiment [4], 0.619; in experiment [5] it was 1.59; in experiment [6], -0.11. The composite z-score in experiment [7] is 0.69; in experiment [9], 1.05; in experiment [10] it was -0.0324; in experiment [11], 1.5; in [15], 3.07; in [17], -0.0341. The values for the composite z-score in experiment [18], in [19] and in experiment [20] were 0.989, 1.07 and -0.0004, respectively. In addition, the z-score is -0.705 (inactive) in [8]; 0.518 (inactive) in experiment [12]; 1.95 (inactive) in [13]; 1.92 (inactive) in experiment [14]; -1.02 (inactive) in experiment [16].
Consider `CCCC[C@@H]1C[C@H]1[C@@H](NC(=O)c1cccs1)c1ccc(-c2ccccc2)cc1`, for which the composite z-score in [1] was 0.108; in experiment [2], 0.0945; in experiment [3] it was 0.189; in experiment [4], 0.486; in experiment [5] it was 0.146; in [6] it was -0.0051. Besides, the composite z-score in [7] was 0.411; in [9] it was 0.151; in experiment [10], 0.2; in [11] it was 0.464; in [15] it was 1.09; in [17] it was -0.121. In addition, the values for the composite z-score in [18], in experiment [19] and in [20] were 0.692, 0.428 and -0.0688, respectively. The z-score was -0.621 (inactive) in [8]; 0.227 (inactive) in [12]; -3.7 (inactive) in experiment [13]; -1.24 (inactive) in experiment [14]; -0.692 (inactive) in [16].
As for `C=CCNC(=O)[C@H]1[C@@H]2C(=O)O[C@@H](c3ccccc3)[C@@H](c3ccccc3)N2[C@@H](c2ccccc2OCCO)[C@]12C(=O)Nc1ccc(C#CCC(C(=O)OC)C(=O)OC)cc12`, the composite z-score in [1] stood at 0.0775; in [2], 0.44; in [3] it was 0.0468; in [4], 0.423; in experiment [5], 1.53; in experiment [6], 1.46. Moreover, the composite z-score was determined as 1.34 in experiment [7]; 1.08 in experiment [9]; 0.409 in experiment [10]; 1.32 in experiment [11]; 3.25 in experiment [15]; 0.65 in experiment [17]. Besides, the composite z-score was determined as 0.897 in experiment [18], 1.05 in experiment [19] and 0.486 in experiment [20]. For the same compound, the z-score was -0.616 (inactive) in experiment [8]; 1.93 (inactive) in [12]; 2 (inactive) in [13]; 5.92 (inactive) in experiment [14]; 0.587 (inactive) in experiment [16].
Regarding `O=C1C2C=CC(C(O)c3cc(C(F)(F)F)cc(C(F)(F)F)c3)N(n3cnnc3)C2C(=O)N1Cc1ccccc1` (stereo not given), the composite z-score in [1] was -0.153; in experiment [2], 0.0607; in [3], -0.0628; in experiment [4], -0.251; in experiment [5], 0.203; in experiment [6], 0.339. The composite z-score in experiment [7] was -0.159; in [9], 0.368; in experiment [10], 0.144; in experiment [11] it was 0.369; in experiment [15], 2.5; in [17], -0.191. Moreover, the composite z-score in [18] is -0.267; in [19], 0.679; in [20], -0.139. Further, the z-score in experiment [8] was 1.1 (inactive); in experiment [12] it was -0.572 (inactive); in experiment [13] it was 0.685 (inactive); in [14], -0.384 (inactive); in experiment [16] it was 0.0068 (inactive).

Values taken from PubChem BioAssay.
